This note sets out measurements from PubChem BioAssay AID2315 (National Center for Advancing Translational Sciences (NCATS), 2010).

Structures are written as SMILES. Among all 290,000 compounds or so, about 27,000 (9.3%) were called active. For the sample, actives were picked, then their nearest neighbours and some compounds at random. A number with no mark means an inactive call. No stated cut-off is given here; in the data, active means inhibition mostly above about 28% (no sharp cut-off); inactive means mostly below about 43%.

The test in a line: A qHTS for Small Molecule Inhibitors of Shiga Toxin. Further: 0% is about no effect. The following applies: Vero cells, Shiga toxin protein synthesis inhibition reporter; at 38.7 µM, active compounds read high.
Broadly, the inhibition is the relative decrease from the control value, in per cent. Turning to `COc1ccccc1OCC(=O)OCn1c(SC)nnc(C)c1=O`, the inhibition was 5.34%. For the compound `O=C(NC1CCCC1)c1ccc(Br)s1`, the inhibition is 30.7%. Turning to `COC(=O)c1ccc2c(=O)n(CCN3CCOCC3)c(SCC(=O)Nc3cccc(OC)c3)nc2c1`, the inhibition was -7.42%.

As to `CCOc1c(Cl)cc(/C=N/O)cc1OC`, the inhibition was 59.8%. For the compound `Cc1cccc(-n2c(C)cc(/C=N\NC(=O)c3cccs3)c2C)c1`, the inhibition was 85.9% (active). In the case of `COc1cccc(NC(=O)c2nn(-c3ccc(OC)cc3OC)c(=O)c3ccccc23)c1`, the inhibition was -8.21%.

In the case of `O=C(/C=C/c1cnc2ccccc2n1)NC1CCCCCC1`, the inhibition is 112% (active). Consider `Cc1ccc(NC(=O)c2ccc(CSc3ncnc4nc[nH]c34)cc2)c(C)c1`, for which the inhibition was 39%. With `Cc1ccccc1OCC(=O)NCC(=O)OCC(=O)c1ccc2ccccc2c1` the figure was 12.1%; with `O=C(Nc1cccc2cccnc12)c1cccc(N2C(=O)CCC2=O)c1`, 30.9%; with `COc1ccc(C(=O)CC(=O)c2ccc(C)cc2)c(O)c1`, 5.12%. Then `CCN(CC)C(=O)CSc1ncnc2c1cnn2-c1ccccc1`, with 66.2% (active); and `Cc1cc(C(=O)COC(=O)c2cccs2)c(C)n1-c1c(C)n(C)n(-c2ccccc2)c1=O`, with 14.6%. Turning to `COc1cc2c(C(=O)O)c(C)n(C)c2c2ccccc12`, the inhibition is -4.47%. Turning to `COCCn1c(SCC(=O)Nc2nc(C)cs2)nnc1C(C)C`, the inhibition is -5.99%. As to `CCOC(=O)CNC(=O)CSc1ncccc1-c1nc2ccccc2[nH]1`, the inhibition is -7.03%. Then `Cc1ccc(NC(=O)C2CCN(S(=O)(=O)c3ccc4c(c3)NC(=O)CO4)CC2)cc1C`, with -2.09%; and `O=C(NC(Cc1c[nH]c2ccccc12)C(=O)N/N=C/c1ccc(Br)cc1)c1cccs1` (configuration not stated), with -8.84%; and `CCCn1c(C)cc(/C=C(\C#N)C(=O)OCC(=O)Nc2cc(OC)c(OC)c(OC)c2)c1C`, with 32.6% (active). Take `Cc1cccc(CCNC(=O)Cn2ncc3c([nH]c4ccc(C)cc43)c2=O)c1`: the inhibition was 15.3%. `Cc1cc2c(cc1S(=O)(=O)NCc1ccc(Cl)cc1)OCC(=O)N2`: the inhibition was -2.9%. On to `COc1ccc(-n2c(-c3ccc(OC)c(OC)c3)n[nH]c2=S)cc1`, for which the inhibition was -6.08%. `CCC(CC)NC(=O)CSc1nnc(-c2c[nH]c3ccccc23)o1`: the inhibition was -14.4%. Take `CCNC(=O)CCc1nc(-c2ccc(C)cc2)no1`: the inhibition was 34.3%. Consider `Cc1ccc(N2CC(C(=O)Nc3ccc(S(=O)(=O)N4CCCC4)cc3)CC2=O)cc1C` (configuration not stated), for which the inhibition is -5.32%. On to `Cc1c(NC(=O)c2c([N+](=O)[O-])cnn2C)c(=O)n(-c2ccccc2)n1C`, for which the inhibition is -11.5%. As for `CN1/C(=C\C(=O)c2oc3ccccc3c2N)C(C)(C)c2ccccc21`, the inhibition is 14.5%. Take `CC(=O)Nc1ccc(S(=O)(=O)Oc2ccc(Br)cc2C(=S)N2CCOCC2)cc1`: the inhibition was -12.5%. In the case of `O=C(NNC(=O)c1cc2c(s1)CCCC2)c1ccccc1`, the inhibition is 110% (active).

On to `Cc1ccc(OCC(=O)NC(C)c2ccccc2)cc1C` (configuration not stated), for which the inhibition is -6.99%. Then `CCCOc1ccc(Cc2c(O)nc(N)[nH]c2=O)cc1C`, with 1.67%; and `O=C(CNC(=O)c1cccnc1)N/N=C/c1cccnc1`, with -13%. With `C/C(=N\Nc1nc2ccccc2[nH]1)c1cccs1` the figure was 97.5% (active); with `CCC1(CC)NC(=O)N(CC(=O)OCC(=O)NC(=O)c2ccccc2)C1=O`, 19.1%; with `CCN1CCN(CCNC(=O)c2ccc3c(c2)NC(=O)/C(=C\c2ccc(OC)c(OC)c2)S3)CC1`, -8.25%. Turning to `COc1ccc(N2CCN(C(=O)Cn3cnc4sc(C)c(S(=O)(=O)N5CCOCC5)c4c3=O)CC2)cc1`, the inhibition was -21.2%. With `O=C1c2ccccc2C(=O)N1CCCc1nc(-c2ccccc2)no1` the figure was 8.99%; with `CC(=O)c1c(C)n(-c2ccc(C)cc2)c2ccc(O)cc12`, -16.2%.

For the compound `O=C(NCCCNC(=O)c1ccccc1Cl)c1cnccn1`, the inhibition was -8.38%.

Consider `Cc1[nH]c2c(C(=O)N3CCCC(CCC(=O)NCc4ccccc4F)C3)cccc2c1C` (configuration not stated), for which the inhibition was 16.4%.

`CCOC(=O)CSc1nnc(-c2ccc([N+](=O)[O-])cc2)o1`: the inhibition is 7.13%. For `Cc1ccc2cc3cc(C(=O)N4CCCCCC4)oc3nc2c1`, the inhibition was 88.9% (active). Then `CCC(=O)NC(=Nc1nc2ccccc2s1)NC(=O)CC`, with 57.8% (active); and `CC(C)c1ccc(NC(=O)C2CCCN(S(=O)(=O)c3cccnc3)C2)cc1` (configuration not stated), with -4.38%. For the compound `O=C(O)c1ccc(/C=N/Nc2nc(N3CCCCC3)nc(N3CCCCC3)n2)cc1`, the inhibition was -6.74%. As to `CCOC(=O)Cn1c(=O)sc2cccc(Cl)c21`, the inhibition is -13.7%. `COc1cccc(/C=C/c2ccc3ccccc3n2)c1OC(C)=O`: the inhibition was 42.7% (active).

Consider `COC(=O)c1ccc(C(=O)NC2CC(C)(C)Cc3c2cnn3-c2ccc(F)cc2)nc1` (configuration not stated), for which the inhibition was 19.8%.

On to `CCOC(OCC)c1ccc(/C=C\c2nccc(N)n2)cc1`, for which the inhibition is 62.4% (active). `Cc1ccc(C)c(-n2nnnc2SCC(=O)c2c(N)n(C)c(=O)n(C)c2=O)c1`: the inhibition was -10.4%. `COc1ccc(C(=O)N(C)CC(O)c2ccccc2)cc1OC1CCN(C(C)=O)CC1` (configuration not stated): the inhibition was -21%. With `COC(=O)c1ccc2c(C(C)(C)O)c(C(C)(C)O)[nH]c2c1`, the inhibition was 25.7% (active). As to `CSc1ccc(/C=C/C(=O)NC23CC4CC(CC(C4)C2)C3)cc1`, the inhibition is 103% (active). For the compound `CSCC[C@H](NC(=O)OC(C)(C)C)C(=O)N/N=C/c1cc2ccc(C)cc2nc1Cl`, the inhibition is -11.9%. Regarding `COc1ccccc1CN1CCCC(N2CCN(c3ccc(F)cc3)CC2)C1` (configuration not stated), the inhibition is -2.63%. With `O=c1cc(-c2ccc(O)cc2)oc2c([C@@H]3O[C@H](CO)[C@@H](O)[C@H](O)[C@H]3O)c(O)cc(O)c12`, the inhibition is 18.1%. `CC(C)C(=O)Nc1ccc(C(=O)NNC(=O)c2cccs2)cc1`: the inhibition is 28.6%. For `Cc1cc2cc3c(N)[nH]nc3nc2cc1C`, the inhibition was 40.9% (active). Then `Cc1ccc2nc(S(=O)(=O)O)[nH]c2c1`, with -4.97%; and `NC(=NC(=O)c1ccccc1)N1CCOCC1`, with -9.05%; and `CS(=O)(=O)c1ccc2nc(NC(=O)C3CCCCC3)sc2c1`, with 22.9%. For the compound `CCOc1ccc(CN2CCNC(=O)C2CC(=O)NCCCC2CCCC2)cc1` (configuration not stated), the inhibition is 19% (active).
